# From PubChem BioAssay (NCATS)
# “And” between values parts separate entries of the source, which are not always exact repeats. Equal entries are not always repeated. Inconclusive results are not listed. The source made the active and inactive calls. Unless noted, calls come from the whole dose curve; as a rule, active = well fitted curve in the direction sought with a large enough effect; inconclusive = small, poorly fitted or top-dose-only effect, or another doubt; inactive = no such curve, though single readings can be large; an effect the other way counts as inactive or inconclusive.
# Experiments:
# [1] = target: Retinoic acid receptor RXR-alpha (Homo sapiens) (UniProt P19793); test: qHTS assay for small molecule antagonists of retinoid X receptor alpha signaling (AID 588546; active = well fitted inhibition curve with a large enough effect in the signal ratio, with a control signal flat, not every such curve was filed as active; the % refers to the signal ratio;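 note: cells stimulated with 9-cis-retinoic acid as agonist; % is set by controls: 0 for no effect and ±100 for the full control effect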); settings: HEK293T RXRa-UAS-bla, beta-lactamase ratio, antagonist mode
# Sequence of Retinoic acid receptor RXR-alpha (Homo sapiens) (P19793 whole entry, looked up): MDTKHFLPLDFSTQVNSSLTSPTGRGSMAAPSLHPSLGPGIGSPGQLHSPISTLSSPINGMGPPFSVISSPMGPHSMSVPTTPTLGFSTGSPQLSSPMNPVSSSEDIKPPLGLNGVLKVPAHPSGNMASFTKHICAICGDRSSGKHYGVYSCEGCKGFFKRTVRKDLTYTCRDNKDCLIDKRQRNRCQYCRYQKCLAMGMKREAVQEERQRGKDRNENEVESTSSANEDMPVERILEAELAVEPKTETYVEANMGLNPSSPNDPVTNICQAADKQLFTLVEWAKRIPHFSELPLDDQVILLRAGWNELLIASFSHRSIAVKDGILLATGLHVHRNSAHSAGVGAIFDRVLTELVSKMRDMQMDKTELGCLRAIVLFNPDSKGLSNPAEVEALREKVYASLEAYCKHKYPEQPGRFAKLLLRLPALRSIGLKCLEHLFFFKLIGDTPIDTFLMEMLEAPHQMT
# How it was run: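 Beta-lactamase reporter inhibition, read as CCF4 fluorescence ratio (ex 405, em 460/530 nm) after 2 h at RT. HEK293T UAS-bla cells, 2500/well, were stimulated with 9-cis-RA at 500 or 100 nM final alongside test compound for 18 h at 37 C.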
# [2] = target: Thyroid hormone receptor beta (Homo sapiens) (UniProt P10828); test: qHTS assay for small molecule antagonists of thyroid hormone receptor beta signaling (AID 588547; active = well fitted inhibition curve with a large enough effect in the signal ratio, with a control signal flat, not every such curve was filed as active; the % refers to the signal ratio;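 note: cells stimulated with 0.4 nM T3 agonist during compound exposure; % is set by controls: 0 for no effect and ±100 for the full control effect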); settings: TR-UAS-bla HEK293, beta-lactamase ratio, antagonist mode, 18 h
# Sequence of Thyroid hormone receptor beta (Homo sapiens) (P10828 whole entry, looked up): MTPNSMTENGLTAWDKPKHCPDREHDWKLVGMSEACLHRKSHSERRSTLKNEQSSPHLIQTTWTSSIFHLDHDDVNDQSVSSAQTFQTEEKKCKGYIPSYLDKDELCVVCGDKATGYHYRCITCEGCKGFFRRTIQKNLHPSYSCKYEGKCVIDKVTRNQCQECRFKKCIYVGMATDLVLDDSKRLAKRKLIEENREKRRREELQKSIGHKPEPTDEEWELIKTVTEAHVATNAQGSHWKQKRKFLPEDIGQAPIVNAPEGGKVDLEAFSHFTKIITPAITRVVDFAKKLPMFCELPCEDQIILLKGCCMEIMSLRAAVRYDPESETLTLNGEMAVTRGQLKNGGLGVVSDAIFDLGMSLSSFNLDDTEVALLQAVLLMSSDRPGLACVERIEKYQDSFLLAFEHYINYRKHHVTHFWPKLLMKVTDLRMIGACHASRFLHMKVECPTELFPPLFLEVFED
# How it was run: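 TR-UAS-bla GripTite HEK293 cells in 2% charcoal/dextran FBS medium were preincubated 4 h at 37 C, given compound (0.59 nM to 92 uM) plus 0.4 nM T3 (final) for 18 h, then CCF4 for 2 h at RT; Hill fit gave IC50.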
# [3] = qHTS assay for small molecule activators of the p53 signaling pathway (AID 651743; active = well fitted activation curve with a large enough effect in the signal ratio, not every such curve was filed as active; the % refers to the signal ratio; note: % of control where 0% means no effect); settings: HCT-116 p53RE-bla, beta-lactamase FRET ratio, 16 h; activation: stronger effect = higher value
# How it was run: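 p53RE-bla HCT-116 cells with a stably integrated beta-lactamase reporter under p53 response elements were plated, rested 5 hours at 37 C/5% CO2, then exposed to compounds in DMSO for 16 hours at 37 C. LiveBLAzer B/G FRET substrate was read after 2 hours at room temperature.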
# [4] = qHTS assay for small molecule activators of the nuclear factor-kappa B (NF-kB) signaling pathway (AID 651749; active = well fitted activation curve with a large enough effect in the signal ratio; the % refers to the signal ratio; note: % of control where 0% means no effect); settings: NF-kB-bla ME-180 cells, beta-lactamase FRET ratio, 16 h; activation: stronger effect = higher value
# How it was run: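 ME-180 cells stably carrying a beta-lactamase reporter under an NF-kB response element were exposed to compound or DMSO vehicle for 16 hr at 37C, 5% CO2. Pathway activation was read by FRET, since reporter expression disrupts FRET.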
# [5] = qHTS assay for small molecule disruptors of the mitochondrial membrane potential - 1 hr assay (AID 651754; calls by dose curve; note: potency is the fitted concentration of half-maximal effect; nearly all actives have a fitted effect of over 35% in size)
# How it was run: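 HepG2 cells, attached overnight at 37C, were exposed to compound or DMSO vehicle for 1 hr at 37C, 5% CO2, then stained with Mito-MPS dye for 30 min. Red aggregate versus green monomer fluorescence reports membrane potential.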
# [6] = qHTS assay for small molecule disruptors of the mitochondrial membrane potential - 5 hr assay (AID 651755; calls by dose curve; note: potency is the fitted concentration of half-maximal effect; nearly all actives have a fitted effect of over 40% in size)
# How it was run: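 HepG2 cells, attached overnight at 37C, were exposed to compound or DMSO for 5 hr at 37C, 5% CO2. Mito-MPS dye was then added for 30 min, and fluorescence read at 490/535 nm (monomers) and 540/590 nm (aggregates).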
# [7] = target: Tumor necrosis factor (Homo sapiens) (UniProt P01375); test: qHTS assay to identify small molecules that stimulate Tumor Necrosis Factor-alpha (TNF-alpha) secretion (AID 651757; active = well fitted curve in the direction sought with a large enough effect in the signal ratio; the % refers to the signal ratio; note: 0% is about no effect)
# Sequence of Tumor necrosis factor (Homo sapiens) (P01375 whole entry, looked up): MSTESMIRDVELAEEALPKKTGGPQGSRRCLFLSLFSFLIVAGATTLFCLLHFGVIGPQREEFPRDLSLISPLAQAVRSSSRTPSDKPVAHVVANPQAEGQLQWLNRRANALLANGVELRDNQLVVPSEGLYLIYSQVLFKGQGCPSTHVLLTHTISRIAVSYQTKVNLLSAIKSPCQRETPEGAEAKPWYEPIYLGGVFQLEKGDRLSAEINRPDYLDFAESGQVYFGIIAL
# How it was run: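 THP-1 cells were exposed to compounds for 17 hrs at 37 C, after which secreted TNF-alpha was measured by homogeneous HTRF (TR-FRET) using cryptate- and XL665-labeled anti-TNF-alpha antibodies, read after 3 hr at room temperature.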
# [8] = qHTS assay for environmental chemicals that activate the Aryl hydrocarbon Receptor (AhR) signaling pathway (AID 651777); settings: 1A2-DRE human hepatoma cells, luciferase, 24 h; activation: stronger effect = higher value; note: % of control where 0% means no effect; nearly all actives have a fitted effect of over 15% in size
# How it was run: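 Concentration–response screening used 1,200 1A2-DRE cells per well, 24 hr compound exposure (37 C, 5% CO2), and One-Glo luminescence as the AhR-driven CYP1A2 reporter signal.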
# [9] = target: Peroxisome proliferator-activated receptor alpha (Homo sapiens) (UniProt Q07869); test: qHTS assay for small molecule agonists of the peroxisome proliferator-activated receptor alpha (PPARalpha) signaling pathway (AID 651778); settings: PathHunter PPARalpha complementation, chemiluminescence, 6 h; stronger effect = higher value; note: % of control where 0% means no effect
# Sequence of Peroxisome proliferator-activated receptor alpha (Homo sapiens) (Q07869 whole entry, looked up): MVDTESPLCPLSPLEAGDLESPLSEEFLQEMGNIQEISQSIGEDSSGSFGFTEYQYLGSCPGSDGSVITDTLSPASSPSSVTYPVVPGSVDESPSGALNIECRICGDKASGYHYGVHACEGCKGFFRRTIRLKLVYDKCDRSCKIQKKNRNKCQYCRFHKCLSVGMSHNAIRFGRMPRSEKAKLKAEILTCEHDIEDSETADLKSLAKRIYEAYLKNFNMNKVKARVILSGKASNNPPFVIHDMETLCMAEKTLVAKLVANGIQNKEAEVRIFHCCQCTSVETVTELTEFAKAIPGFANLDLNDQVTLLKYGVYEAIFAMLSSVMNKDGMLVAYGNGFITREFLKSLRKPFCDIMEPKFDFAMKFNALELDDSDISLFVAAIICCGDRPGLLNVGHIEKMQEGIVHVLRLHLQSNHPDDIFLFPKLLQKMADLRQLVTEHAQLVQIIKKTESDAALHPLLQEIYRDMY
# How it was run: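 Cells plated at 2,000/well and held overnight at 37 C, 5% CO2, then compound added by pin tool for 6 hr; after PathHunter detection reagent and 60 min at room temperature, chemiluminescence from enzyme complementation was read.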
# [10] = target: Nuclear receptor ROR-gamma (Homo sapiens) (UniProt P51449); test: qHTS assay for small molecule antagonists of the retinoid-related orphan receptor gamma (ROR-gamma) signaling pathway (AID 651802); note: potency is the fitted concentration of half-maximal effect; nearly all actives have a fitted effect of over 60% in size
# Sequence of Nuclear receptor ROR-gamma (Homo sapiens) (P51449 whole entry, looked up): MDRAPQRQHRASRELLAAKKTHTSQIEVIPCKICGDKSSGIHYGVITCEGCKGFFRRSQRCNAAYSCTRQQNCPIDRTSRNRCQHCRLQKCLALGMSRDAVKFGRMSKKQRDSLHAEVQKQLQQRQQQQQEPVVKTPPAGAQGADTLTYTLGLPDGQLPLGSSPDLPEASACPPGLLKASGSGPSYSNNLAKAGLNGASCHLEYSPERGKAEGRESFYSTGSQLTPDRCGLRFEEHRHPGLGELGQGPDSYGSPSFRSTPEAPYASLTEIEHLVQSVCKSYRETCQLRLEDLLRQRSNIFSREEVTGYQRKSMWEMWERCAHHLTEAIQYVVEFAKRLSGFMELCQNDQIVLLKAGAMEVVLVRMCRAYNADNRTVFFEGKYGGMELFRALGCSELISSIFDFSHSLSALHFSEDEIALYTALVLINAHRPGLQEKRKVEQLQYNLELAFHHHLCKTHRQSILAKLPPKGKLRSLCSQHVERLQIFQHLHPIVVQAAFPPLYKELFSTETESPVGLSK
# How it was run: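 CHO cells carrying TET-inducible ROR-gamma and an ROR response element–luciferase reporter were exposed to compound, then induced with doxycycline. After 16hr at 37C, luminescence was read; lower signal indicates antagonism.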
# [11] = qHTS assay for small molecule agonists of the antioxidant response element (ARE) signaling pathway measured by Nrf2-dependant transcriptional activity (AID 720636; active = well fitted curve in the direction sought with a large enough effect in the repeat runs; an effect the other way counts as inactive or inconclusive;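 note: HepG2 cells with an ARE-driven luciferase reporter; % of control where 0% means no effect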)
# How it was run: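 Attachment 6 hr at 37 C, then compound versus DMSO vehicle for 16 hr in ARE-luc HepG2 cells (1% dialyzed FBS); luminescence recorded 30 min after ONE-Glo addition at room temperature.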
# [12] = qHTS assay for small molecule agonists of the antioxidant response element (ARE) signaling pathway measured by Nrf2-dependant transcriptional activity - cell viability counter screen (AID 720653; active = well fitted curve in the direction sought with a large enough effect in the repeat runs; an effect the other way counts as inactive or inconclusive; note: % is set by controls: 0 for no effect and ±100 for the full control effect); settings: ARE-bla HepG2 viability, CellTiter-Glo ATP luminescence, 16 h; stronger effect = lower value
# How it was run: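 ARE-bla HepG2 cells (2,000/well) rested 5 hrs at 37C/5% CO2, then exposed to compounds in DMSO for 16 hrs. Viability was read in the same wells as intracellular ATP by luminescence, 30 min at room temperature after reagent addition.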
# [13] = qHTS assay for cell viability of HEK293 cells (AID 743288); settings: ATP luminescence (CellTiter-Glo), 18 h; max response: stronger effect = lower value; note: % is set by controls: 0 for no effect and ±100 for the full control effect; nearly all actives have a fitted effect of over 50% in size
# How it was run: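 Luminescent ATP quantitation served as the viability read-out. Cells (parental HEK293, 2,000/well) received compounds after at least 5 h at 37 C and were exposed for 18 h before a 30 min room-temperature reagent step.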
# [14] = qHTS assay for cell viability of the p53RE-bla HCT-116 cell line (AID 743292); note: % is set by controls: 0 for no effect and ±100 for the full control effect; nearly all actives have a fitted effect of over 55% in size
# How it was run: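 Compound-exposed HCT-116 (p53RE-bla) cells, 4,000 per well, were kept 16 h at 37 C following a 5 h preincubation. Cell number was estimated from total ATP by CellTiter-Glo luminescence read after 30 min at room temperature.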
# [15] = target: Catechol O-methyltransferase (Homo sapiens) (UniProt P21964); test: Confirmatory Screen for Target Class Profiling of Small Molecule Inhibitors of Methyltransferases (AID 1745852; calls by dose curve; note: potency is the fitted concentration of half-maximal effect); settings: MTase-Glo luminescence, SAH detection, recombinant enzyme; measured here: COMT max response; stronger effect = lower value
# Sequence of Catechol O-methyltransferase (Homo sapiens) (P21964 whole entry, looked up): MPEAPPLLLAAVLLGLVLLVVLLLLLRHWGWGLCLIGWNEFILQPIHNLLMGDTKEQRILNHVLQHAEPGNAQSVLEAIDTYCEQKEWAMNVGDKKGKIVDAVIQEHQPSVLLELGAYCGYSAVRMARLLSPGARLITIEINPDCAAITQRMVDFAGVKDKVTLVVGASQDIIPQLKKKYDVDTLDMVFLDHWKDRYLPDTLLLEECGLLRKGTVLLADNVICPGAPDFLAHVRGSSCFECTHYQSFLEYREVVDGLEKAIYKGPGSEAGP
# [16] = target: Guanidinoacetate N-methyltransferase (Homo sapiens) (UniProt Q14353); test: as above; settings: MTase-Glo luminescence, SAH detection, recombinant enzyme; activity change, negative = inhibition: at 85.7 µM (top of the series) unless noted
# [17] = target: Nicotinamide N-methyltransferase (Homo sapiens) (UniProt P40261); test: as above; settings: MTase-Glo luminescence, SAH detection, recombinant enzyme; measured here: NNMT max response; stronger effect = lower value
# Sequence of Nicotinamide N-methyltransferase (Homo sapiens) (P40261 whole entry, looked up): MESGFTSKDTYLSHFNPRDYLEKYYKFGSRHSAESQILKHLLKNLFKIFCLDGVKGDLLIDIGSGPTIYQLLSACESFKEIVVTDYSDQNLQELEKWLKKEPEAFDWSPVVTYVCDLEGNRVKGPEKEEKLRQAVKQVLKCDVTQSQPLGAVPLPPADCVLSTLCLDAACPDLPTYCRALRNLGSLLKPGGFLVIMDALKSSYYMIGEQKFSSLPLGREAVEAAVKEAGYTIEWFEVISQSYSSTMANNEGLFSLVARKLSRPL
# [18] = target: Phenylethanolamine N-methyltransferase (Homo sapiens) (UniProt P11086); test: as above; settings: MTase-Glo luminescence, SAH detection, recombinant enzyme; measured here: PNMT max response; stronger effect = lower value
# Sequence of Phenylethanolamine N-methyltransferase (Homo sapiens) (P11086 whole entry, looked up): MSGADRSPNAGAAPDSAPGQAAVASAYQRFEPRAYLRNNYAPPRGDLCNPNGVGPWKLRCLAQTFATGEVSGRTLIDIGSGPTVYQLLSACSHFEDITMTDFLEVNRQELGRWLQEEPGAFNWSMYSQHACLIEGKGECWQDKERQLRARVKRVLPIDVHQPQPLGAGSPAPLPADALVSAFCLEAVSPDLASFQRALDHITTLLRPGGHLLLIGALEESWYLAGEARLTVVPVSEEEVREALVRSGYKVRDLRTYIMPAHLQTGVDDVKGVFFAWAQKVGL
# [19] = target: Glutathione peroxidase 1 (Homo sapiens) (UniProt P07203); test: Primary qHTS Assay for Inhibitors of Recombinant Selenoprotein Glutathione Peroxidase 1 (GPX1) (AID 1845191); note: % is set by controls: 0 for no effect and ±100 for the full control effect; nearly all actives have a fitted effect of over 65% in size
# Sequence of Glutathione peroxidase 1 (Homo sapiens) (P07203 whole entry, looked up): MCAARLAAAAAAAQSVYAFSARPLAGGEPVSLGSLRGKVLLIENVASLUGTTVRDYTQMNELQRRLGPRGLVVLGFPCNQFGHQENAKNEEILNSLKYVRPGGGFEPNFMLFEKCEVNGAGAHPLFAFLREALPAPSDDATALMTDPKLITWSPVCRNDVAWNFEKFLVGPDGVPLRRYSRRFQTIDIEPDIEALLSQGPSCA
# How it was run: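 Recombinant GPX1 (10 nM final) was preincubated with compound for 30 min at room temperature, then reacted with 1 mM GSH, 0.5 mM CHP, 0.5 mM NADPH and 100 nM glutathione reductase; NADPH fluorescence (340/450 nm) was read at 0 and 15 min.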
# [20] = target: Nuclear receptor subfamily 1 group I member 2 (Rattus norvegicus) (UniProt Q9R1A7); test: qHTS assay for small molecule activators of the rat pregnane X receptor (rPXR) signaling pathway (AID 651751; call rule not given here; note: 0% is about no effect); settings: rPXR reporter cells, luciferase (One-Glo), 24 h
# Sequence of Nuclear receptor subfamily 1 group I member 2 (Rattus norvegicus) (Q9R1A7 whole entry, looked up): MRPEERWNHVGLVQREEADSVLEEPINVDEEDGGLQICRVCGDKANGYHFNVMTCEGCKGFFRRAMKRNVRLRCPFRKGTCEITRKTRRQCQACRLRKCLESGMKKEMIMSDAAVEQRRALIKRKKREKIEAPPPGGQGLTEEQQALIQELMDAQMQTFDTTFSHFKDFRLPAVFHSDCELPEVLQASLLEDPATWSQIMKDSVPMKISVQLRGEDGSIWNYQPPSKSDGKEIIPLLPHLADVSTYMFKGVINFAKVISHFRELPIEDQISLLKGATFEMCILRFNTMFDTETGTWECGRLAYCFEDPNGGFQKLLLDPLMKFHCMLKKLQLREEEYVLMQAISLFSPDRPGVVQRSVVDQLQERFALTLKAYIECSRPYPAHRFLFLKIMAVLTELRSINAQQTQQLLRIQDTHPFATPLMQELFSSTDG
smiles,measurement,setting,value
C[C@H]1CCCC(=O)CCC/C=C/c2cc(O)cc(O)c2C(=O)O1,max response,[1],-20.8% (inactive)
same,activity change % (negative = inhibition),[2],-19.1% (inactive) and -18.2% (inactive)
same,activation,[3],20.6% (inactive)
same,activation,[4],-2.55% (inactive) and -2.52% (inactive) and -4.61% (inactive)
same,Potency,[5],37.6 µM (active)
same,Potency,[6],33.5 µM (active) and 37.6 µM (active)
same,outcome,[7],inactive
same,activation,[8],-5.88% (inactive) and -4.48% (inactive) and -7.69% (inactive)
same,max response,[9],-0.403% (inactive) and -3.88% (inactive) and -0.278% (inactive)
same,Potency,[10],42.2 µM (active)
same,outcome,[11],inactive
same,max response,[12],-27% (inactive) and -18.5% (inactive)
same,max response,[13],-26.5% (inactive) and -8.31% (inactive) and -15% (inactive)
same,Potency,[14],inactive
same,activity,[15],-93%
same,Potency,[16],17.1 µM (active)
same,activity,[17],-84.9%
same,activity,[18],-95%
same,Potency,[19],inactive
same,max response,[20],-12.4% (inactive) and -5.06% (inactive) and -7.58% (inactive)
